Experimental data taken from PubChem BioAssay (Tox21).
Records with an inconclusive call do not appear. Entries that show only a call come without a potency. Active and inactive are the calls of the source. Calls come from the whole dose curve; as a rule, active = well fitted inhibition curve with a large enough effect in the repeat runs; inconclusive = weak or mixed curves; inactive = flat fitted curve, though single readings scatter.

target: Voltage-gated inwardly rectifying potassium channel KCNH2 (Homo sapiens) (UniProt Q12809); assay: Human Ether-a-go-go-Related Gene (hERG) channel small molecule antagonists: fluorescence cell-based qHTS assay (AID 1671200); settings: hERG-U2OS cells, FluxOR thallium flux fluorescence; series mostly up to 76.8 µM; note: nearly all actives have a fitted effect of over 50% in size
Sequence (Q12809 whole entry, looked up): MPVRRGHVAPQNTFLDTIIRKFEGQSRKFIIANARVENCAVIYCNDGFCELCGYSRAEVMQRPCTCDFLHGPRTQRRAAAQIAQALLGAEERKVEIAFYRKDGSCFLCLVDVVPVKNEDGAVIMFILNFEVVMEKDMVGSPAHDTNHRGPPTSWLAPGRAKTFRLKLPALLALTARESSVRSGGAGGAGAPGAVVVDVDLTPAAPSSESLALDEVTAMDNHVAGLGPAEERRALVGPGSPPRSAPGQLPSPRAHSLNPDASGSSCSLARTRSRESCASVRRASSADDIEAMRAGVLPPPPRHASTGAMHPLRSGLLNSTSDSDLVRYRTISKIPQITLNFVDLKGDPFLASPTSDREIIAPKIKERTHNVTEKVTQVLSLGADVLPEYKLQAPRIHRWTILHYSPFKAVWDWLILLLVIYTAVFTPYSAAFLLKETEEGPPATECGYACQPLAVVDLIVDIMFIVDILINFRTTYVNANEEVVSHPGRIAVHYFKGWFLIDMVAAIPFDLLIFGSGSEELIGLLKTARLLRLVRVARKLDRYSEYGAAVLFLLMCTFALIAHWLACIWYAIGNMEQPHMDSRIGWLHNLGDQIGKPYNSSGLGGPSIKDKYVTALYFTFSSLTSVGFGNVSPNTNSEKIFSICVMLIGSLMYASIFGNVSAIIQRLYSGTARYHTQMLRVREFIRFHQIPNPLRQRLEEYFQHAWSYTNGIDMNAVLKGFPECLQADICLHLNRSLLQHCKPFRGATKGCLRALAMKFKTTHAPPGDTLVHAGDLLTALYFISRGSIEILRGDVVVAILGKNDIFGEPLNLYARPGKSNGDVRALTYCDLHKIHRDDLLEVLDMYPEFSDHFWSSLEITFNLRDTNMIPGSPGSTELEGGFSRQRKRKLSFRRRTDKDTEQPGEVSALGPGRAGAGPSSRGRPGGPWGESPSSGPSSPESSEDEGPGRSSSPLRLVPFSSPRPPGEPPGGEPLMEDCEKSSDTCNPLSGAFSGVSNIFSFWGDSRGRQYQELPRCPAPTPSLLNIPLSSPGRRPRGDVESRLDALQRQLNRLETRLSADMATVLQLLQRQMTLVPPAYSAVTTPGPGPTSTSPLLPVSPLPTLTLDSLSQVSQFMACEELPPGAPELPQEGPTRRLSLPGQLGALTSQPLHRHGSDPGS
Text: National Center for Advancing Translational Sciences [NCATS]
U.S. Environmental Protection Agency [EPA]
National Institutes of Environmental Health Sciences [NIEHS]
National Toxicology Program [NTP]
U.S. Food and Drug Administration [FDA]
Mutations in the hERG channel cause Long QT (LQT) syndrome. LQT syndrome is a cardiac disorder which can cause ventricle arrhythmia and sudden death. Additionally, compounds which block the hERG channel can cause acquired LQT syndrome. Several FDA approved drugs have been removed from the market due to their hERG blocking activity. A cell-based hERG channel inhibition assay can be used to screen chemical compounds that inhibit hERG channel. This assay measures hERG channel activity using thallium ions as surrogate ions to measure potassium into the cells.
Tox21 Assay Protocol Summary:
hERG-U2OS cells were resuspended in culture medium and dispensed into 1536-well, black wall/clear-bottom plates at 1000cells/well/3uL using a Multidrop Combi dispenser (Thermo Fisher, Waltham, MA). After plates were incubated at 37 C overnight, 3 uL of Loading Buffer provided by FluxOR II Potassium Ion Channel Assay kit (Thermo, Carlsbad, CA) was added to each well. The assay plates were then incubated at room temperature in the dark for 1h. […] After the assay plates were incubated at room temperature for 10 min, 1 uL of Stimulus Buffer provided by FluxOR II Potassium Ion Channel Assay kit was added into each well and fluorescence intensity (480nm excitation/540nm emission) was continuously measured for 2 min at 1 second intervals using a Functional Drug Screening System (FDSS) 7000EX kinetic plate reader (Hamamatsu, Japan).

Row | Compound | Potency
1 | FC(F)(Cl)C(F)(Cl)Cl | inactive
2 | CC(=O)Nc1cccc(N)c1 | inactive
3 | O=[N+]([O-])c1ccc(Cl)cc1Cl | inactive
4 | CC(=O)Oc1cccc2c1C(=O)c1c(OC(C)=O)cc(C(=O)O)cc1C2=O | inactive
5 | CCCC(=O)OCc1ccccc1 | inactive
6 | CCC[Si](OC)(OC)OC | inactive
7 | COc1ccc(C(=O)Nc2ccccc2)cc1[N+](=O)[O-] | inactive
8 | CC1(C)C(=O)NC(=O)N1CO | inactive
9 | Nc1ccc(F)cc1F | inactive
10 | CCCC1CCOC(C)S1 (stereo not given) | inactive
11 | Cc1c(Nc2ncccc2C(=O)O)cccc1C(F)(F)F | inactive
12 | O=C1c2ccccc2C(=O)C1c1ccc2ccccc2n1 | inactive
13 | O=C(Nc1ccc2c(c1)Cc1ccccc1-2)C(F)(F)F | inactive
14 | NC(=O)c1ccccc1C(N)=O | inactive
15 | CC(CCl)OC(C)CCl (stereo not given) | inactive
16 | C[C@H](CN1CCCC1)C(=O)c1ccc(C(F)(F)F)cc1 | inactive
17 | CCCCCCCCNC | inactive
18 | C[C@H]1C[C@H]2[C@@H]3CCC4=CC(=O)C=C[C@]4(C)[C@@]3(F)[C@@H](O)C[C@]2(C)[C@@]1(O)C(=O)COP(=O)(O)O | inactive
19 | C=CC(=O)OCCCCCCCCCC | inactive
20 | CCOC(OCC)OCC | inactive

Row | Compound | Potency
21 | CC(=O)c1ccc(Cl)c(Cl)c1Cl | inactive
22 | O=C1OC(=O)C2CC=CCC12 (stereo not given) | inactive
23 | C=CC(O)CCCCC (stereo not given) | inactive
24 | Oc1ccc(Oc2ccccc2)cc1 | inactive
25 | O=C(O)c1ccccc1-n1cc(C(=O)O)c(=O)c2cc(Nc3c(F)cc(F)cc3Cl)c(Cl)cc21 | inactive
26 | CCCCCO | inactive
27 | NC(=O)c1ccccc1 | inactive
28 | CC(C)CC(C)(C)C | inactive
29 | O=C(O)c1ccc(O)c(O)c1 | inactive
30 | O=C(OCCCCCOC(=O)c1ccccc1)c1ccccc1 | inactive
31 | Cc1c(Cl)cccc1[N+](=O)[O-] | inactive
32 | CO[C@@H]1COCC[C@@H]1N[C@@H]1CC[C@@](C(=O)N2CCc3ncc(C(F)(F)F)cc3C2)(C(C)C)C1 | inactive
33 | Cc1cc(N)n(-c2ccccc2)n1 | inactive
34 | COC(=O)/C=C/C(C)=C\C=C\C(C)=C\C=C\C=C(C)\C=C\C=C(C)\C=C\C(=O)O | inactive
35 | CCCCOc1ccc(N)cc1 | inactive
36 | C[C@H](N)C(=O)N[C@@H](C)C(=O)NC1[C@H]2CN(c3nc4c(cc3F)c(=O)c(C(=O)O)cn4-c3ccc(F)cc3F)C[C@@H]12 (stereo not given in full) | inactive
37 | C1=COCCC1 | inactive
38 | CC1(COc2ccc(CC3SC(=O)NC3=O)cc2)CCCCC1 (stereo not given) | inactive
39 | O=C(O)c1cc(C(=O)O)c(C(=O)O)cc1C(=O)O | inactive
40 | O=C(O)CNc1ccccc1 | inactive
